Screening results deposited in PubChem BioAssay by National Center for Advancing Translational Sciences (NCATS).
TDP1 block: blocks human tyrosyl-DNA phosphodiesterase 1; AID 485290; Q9NUW8; recombinant TDP1, AlphaScreen DNA substrate cleavage; 350,000 tested, 0.28% active; Potency, µM (titrated, usually from 130 µM), actives largely listed as inhibitors; active means well fitted curve in the direction sought with a large enough effect; inconclusive means small, poorly fitted or top-dose-only effect, or another doubt; inactive means no such curve, though single readings can be large; an effect the other way counts as inactive or inconclusive; further: nearly all actives have a fitted effect of over 40% in size
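Here, a 5' biotin and 3' phosphotyrosine-FITC DNA oligonucleotide reports Tdp1 activity: intact substrate bridges AlphaScreen beads, while cleavage leaves a 3' phosphate and drops signal. All incubations at room temperature.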
TSG101-PTAP inh: blocks PTAP/TSG101 interaction to inhibit HIV-1 budding. 340,000 tested, under 10 active. Potency, µM (series often up to 115 µM), usual class: inhibitors. Fluorescence polarization, FITC-PTAP peptide / Tsg101 binding; active means well fitted inhibition curve with a large enough effect in the main read-out, with a control signal flat, not every such curve was filed as active; inconclusive means small, poorly fitted or top-dose-only effect, or effect the other way, or a change in a side signal; inactive means no such curve, though single readings can be large or run the other way
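FP read-out: FITC-PTAP peptide, 50 nM final, binding Tsg101 binding domain, 10 uM final; 20 min, r.t.; 10 mM HEPES pH 7.5, 0.15 M NaCl, 0.01% Tween 20, 3 mM EDTA, 0.1 mM TCEP.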
ClpP mod: qHTS Assay for Activators of ClpP | Potency, µM (doses to about 57.5 µM) | purified B. subtilis ClpP, FRET peptide cleavage, 20 min | ATP-dependent Clp protease proteolytic subunit (Bacillus subtilis (strain 168)), P80244 | 340,000 tested, 1.9% active; active means well fitted falling curve with a large enough effect; inconclusive means small, poorly fitted or top-dose-only effect; inactive means no such curve, though single readings can be large or run the other way; further: the source files actives as falling curves though it sought activators and does not explain the sign; nearly all actives have a fitted effect of over 65% in size
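ClpP 10 microg/mL final, pH 8 Tris/KCl buffer with BSA, glycerol, Tween-20; compound pinned in; FRET-FV substrate; RT 20 min; Ex320/Em430; ΔFRET vs ADEP 5.8 microM, DMSO, no enzyme.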
ALOX12 inh: blocks human arachidonate 12S-lipoxygenase; 580,000 tested, 1.1% active; purified 12hLO, xylenol orange hydroperoxide absorbance; AID 1671190; Potency, µM (top dose mostly 108 µM), most hits filed as inhibitors; active means well fitted curve in the direction sought with a large enough effect; inconclusive means small, poorly fitted or top-dose-only effect, or another doubt; inactive means no such curve, though single readings can be large; an effect the other way counts as inactive or inconclusive
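Purified human 12hLO at 150 nM in 25 mM Hepes, 0.01% Triton X-100, pH 7.0, preincubated 15 min at room temperature with compound. Reaction started with 40 uM arachidonic acid, 30 min at room temperature. Hydroperoxide measured by Fe-xylenol orange, 573/405 nm absorbance ratio.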
Rango complex inh: Rango-importin beta binding inhibition. Rango CFP/YFP FRET sensor + importin beta, 45 min. AID 540263. Potency, µM (series often up to 92.2 µM). Q14974. 340,000 tested, 0.031% active; further: nearly all actives have a fitted effect of over 15% in size
Target sequence (Q14974 whole entry, looked up): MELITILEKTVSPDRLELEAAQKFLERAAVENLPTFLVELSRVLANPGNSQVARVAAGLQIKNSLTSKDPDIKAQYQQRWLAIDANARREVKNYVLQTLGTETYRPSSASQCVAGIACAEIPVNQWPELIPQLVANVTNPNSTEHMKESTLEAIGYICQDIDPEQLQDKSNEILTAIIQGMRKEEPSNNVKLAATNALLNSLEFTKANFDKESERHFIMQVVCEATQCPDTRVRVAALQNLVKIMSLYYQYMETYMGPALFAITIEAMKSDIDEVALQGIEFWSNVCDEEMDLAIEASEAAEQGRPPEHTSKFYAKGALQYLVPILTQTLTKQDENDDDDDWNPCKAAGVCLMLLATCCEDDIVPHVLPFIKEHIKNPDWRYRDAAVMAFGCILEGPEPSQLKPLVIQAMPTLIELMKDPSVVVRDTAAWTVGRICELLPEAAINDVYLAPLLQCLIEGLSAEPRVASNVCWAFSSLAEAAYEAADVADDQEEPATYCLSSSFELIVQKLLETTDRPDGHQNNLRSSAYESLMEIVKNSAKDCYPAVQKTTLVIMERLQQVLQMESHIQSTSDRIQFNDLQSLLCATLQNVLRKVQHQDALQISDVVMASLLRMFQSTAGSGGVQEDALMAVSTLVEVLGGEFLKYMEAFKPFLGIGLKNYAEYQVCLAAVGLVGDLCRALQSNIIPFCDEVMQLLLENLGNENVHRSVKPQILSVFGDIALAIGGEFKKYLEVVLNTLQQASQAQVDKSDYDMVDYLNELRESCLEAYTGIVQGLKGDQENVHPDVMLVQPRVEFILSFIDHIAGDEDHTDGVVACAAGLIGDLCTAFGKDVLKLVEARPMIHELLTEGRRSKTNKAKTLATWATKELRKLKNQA
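FRET biosensor (snurportin 1 IBB flanked by EYFP and cerulean), 50 nM, with compound 5 min, then 0.125 microM importin beta in PBS, 1 mM DTT, 0.02% Tween-20, 0.1% BSA. CFP/YFP ratio read after 45 min at room temperature; pre-read flags interference.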
Rango dissoc inh: prevents RanGTP from dissociating the Rango-importin beta complex. Biochemical FRET Rango-importin beta, RanGTP-induced dissociation. AID 540253. 340,000 tested, 0.071% active. Potency, µM (doses to about 46.1 µM); further: nearly all actives have a fitted effect of over 45% in size
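Compounds preincubate 5 min with complex of recombinant Rango and importin beta in PBS with 1 mM DTT. Ran (0.6 uM) loaded with 2 mM GTP plus 0.2 uM RCC1 starts dissociation; FRET is recorded 45 min later.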
Each line names hits and unclear results; the compound was inactive in the other large screens; ! = a repeat was not active. This is a sample that favours compounds with a hit; in the whole collection about 2.4% have one here. Unless noted, the call rests on the fitted dose curve.

O=C(NC1CC1)c1ccc(CNc2nc3ccccc3o2)cc1	none (no result: TDP1 block, TSG101-PTAP inh, ClpP mod, Rango complex inh, Rango dissoc inh)
Cc1ccc2c(c1)nc1n2[C@@H](CNCc2ccc(S(C)(=O)=O)cc2)COC1	none (no result: TDP1 block, TSG101-PTAP inh, ClpP mod, Rango complex inh, Rango dissoc inh)
O=[N+]([O-])c1cccc2ccc(/C=C/c3ccccc3OC(F)F)nc12	none (no result: TDP1 block, TSG101-PTAP inh, ClpP mod, Rango complex inh, Rango dissoc inh)
O=c1c2c(n(Cc3ccccc3)n1-c1ccccc1)CN(Cc1cccnc1)CC2	none (no result: TDP1 block, TSG101-PTAP inh, ClpP mod, Rango complex inh, Rango dissoc inh)
O=C1CCCC(O)=C1N=Nc1c(Cl)cc(Cl)cc1Cl	none
CCOc1cc(Cn2c(-c3ccc(O)c(OCC)c3)nc3ccccc32)ccc1O	ClpP mod 10µM (no result: TSG101-PTAP inh, Rango complex inh, Rango dissoc inh)
CCOC(=O)CC(C)C	none (no result: TDP1 block, TSG101-PTAP inh, ClpP mod, Rango complex inh, Rango dissoc inh)
COc1ccc(CCNC(=O)COc2ccc(S(=O)(=O)N3CCCC3)cc2)cc1	none (no result: ClpP mod)
CCC(C)Sc1cc(-c2nc3ccc(Cl)cn3c2NC2CCCCC2)ccc1OC (stereo unspecified)	ClpP mod inconclusive, ALOX12 inh 40µM!, Rango complex inh inconclusive, Rango dissoc inh inconclusive
COC(=O)[C@@H](C)NC(=O)[C@H]1CN(S(=O)(=O)c2ccccc2)CCN1C(C)=O	none (no result: TDP1 block, TSG101-PTAP inh, ClpP mod, Rango complex inh, Rango dissoc inh)
Cc1ccc(-c2cc(C(=O)N(C)CC(=O)Nc3ccccc3Br)c3ccccc3n2)o1	ClpP mod 25µM, ALOX12 inh inconclusive, Rango complex inh inconclusive
COc1ccc2c(c1)[N+](C)(C)C(C)(C)C=C2C	ALOX12 inh 32µM
O=C(CSc1nc2ccsc2c(=O)[nH]1)Nc1ccccc1	none (no result: TDP1 block, TSG101-PTAP inh, ClpP mod, Rango complex inh, Rango dissoc inh)
Cc1cc(NC(=O)c2ccccc2NS(=O)(=O)c2c(C)c(C)cc(C)c2C)no1	ClpP mod 28µM
CCCC(=O)N1CCN(c2ccc(NC(=O)c3cccs3)cc2)CC1	ClpP mod 16µM
Brc1ccc(C=Nc2ccc(Nc3ccccc3)cc2)s1	Rango complex inh inconclusive (no result: ALOX12 inh)
CCCCc1cc(=O)oc2cc(OCC(N)=O)ccc12	none (no result: TDP1 block, TSG101-PTAP inh, ClpP mod, Rango complex inh, Rango dissoc inh)
Cc1ccc(C23CC4CC(CC(C(=O)Nc5ccc(F)cc5)(C4)C2)C3)cc1	none (no result: TDP1 block, TSG101-PTAP inh, ClpP mod, Rango complex inh, Rango dissoc inh)
Cc1cc(C)c(S(=O)(=O)N2CCCCC2CCNC(=O)C(=O)NCc2ccco2)c(C)c1 (stereo unspecified)	ClpP mod 14µM
O=C(Nc1ccc(N2CCOCC2)c(S(=O)(=O)Nc2ccc(Cl)cc2)c1)c1ccc(=O)[nH]n1	ALOX12 inh inconclusive
O=C(Nc1ccc(N2CCOCC2)c(S(=O)(=O)Nc2ccc(Cl)cc2)c1)c1cnccn1	ALOX12 inh 8.91µM
C=C(Cl)COc1ccc2c(C)cc(=O)oc2c1	ClpP mod 10µM
Cc1[nH]nc2c1C(c1cccc(O)c1)C1=C(CC(C)(C)CC1=O)N2 (stereo unspecified)	ClpP mod 28µM
COc1ccc(CC(=O)NCc2cn3ccsc3n2)cc1	none
O=c1ccc2cc3c4c(c2o1)CCCN4CCC3	TSG101-PTAP inh inconclusive, Rango complex inh inconclusive, Rango dissoc inh inconclusive (no result: TDP1 block)
CC(Oc1ccccc1)C(=O)NC1CCN(c2cc(C(F)(F)F)ncn2)CC1 (stereo unspecified)	none (no result: TDP1 block, TSG101-PTAP inh, ClpP mod, Rango complex inh, Rango dissoc inh)
O=S(=O)(O)c1cc(O)c2ccc(Nc3ccccc3)cc2c1	ALOX12 inh 18µM, Rango complex inh inconclusive (no result: TDP1 block, ClpP mod)
CC(C)(C)NC(=O)N1CCC2(CCC(=O)N(CC3CC3)CC2)CC1	none (no result: TDP1 block, TSG101-PTAP inh, ClpP mod, Rango complex inh, Rango dissoc inh)
COc1ccc(C2C3=C(CC(C)(C)CC3=O)Nc3n[nH]c(-c4ccccc4)c32)cc1OC (stereo unspecified)	none (no result: TDP1 block, TSG101-PTAP inh, ClpP mod, Rango complex inh, Rango dissoc inh)
O=C(Cn1cnc2ccccc2c1=O)c1ccc2ccccc2c1	ClpP mod 32µM
O=C(O)CCNc1c(-c2ccc(F)cc2)nc2cnccn12	ALOX12 inh 35.5µM (no result: TDP1 block, TSG101-PTAP inh, ClpP mod, Rango complex inh, Rango dissoc inh)
